Compound activity (PubChem BioAssay)
MITF inh: human MITF inhibition, primary screen; O75030; AlphaScreen MITF homodimerization, bead proximity signal; inhibition, % at 2.6 µM; hit rate 0.91% among 650,000; in the data active = inhibition above about 50%;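 also: 0% = vehicle wells with protein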
FBW7 activator: human FBW7 E3 ligase activation, primary screen; Q969H0; AlphaScreen FBW7–phospho-cyclin E peptide binding, activator screen; normalized activity (activation), % at 26.1 µM; hit rate 0.13% among 650,000; AID 1259310; in the data active = normalized activity above about 1.9%;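 also: purified mutant Fbw7 with reduced substrate affinity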
Target sequence (Q969H0 whole entry, looked up): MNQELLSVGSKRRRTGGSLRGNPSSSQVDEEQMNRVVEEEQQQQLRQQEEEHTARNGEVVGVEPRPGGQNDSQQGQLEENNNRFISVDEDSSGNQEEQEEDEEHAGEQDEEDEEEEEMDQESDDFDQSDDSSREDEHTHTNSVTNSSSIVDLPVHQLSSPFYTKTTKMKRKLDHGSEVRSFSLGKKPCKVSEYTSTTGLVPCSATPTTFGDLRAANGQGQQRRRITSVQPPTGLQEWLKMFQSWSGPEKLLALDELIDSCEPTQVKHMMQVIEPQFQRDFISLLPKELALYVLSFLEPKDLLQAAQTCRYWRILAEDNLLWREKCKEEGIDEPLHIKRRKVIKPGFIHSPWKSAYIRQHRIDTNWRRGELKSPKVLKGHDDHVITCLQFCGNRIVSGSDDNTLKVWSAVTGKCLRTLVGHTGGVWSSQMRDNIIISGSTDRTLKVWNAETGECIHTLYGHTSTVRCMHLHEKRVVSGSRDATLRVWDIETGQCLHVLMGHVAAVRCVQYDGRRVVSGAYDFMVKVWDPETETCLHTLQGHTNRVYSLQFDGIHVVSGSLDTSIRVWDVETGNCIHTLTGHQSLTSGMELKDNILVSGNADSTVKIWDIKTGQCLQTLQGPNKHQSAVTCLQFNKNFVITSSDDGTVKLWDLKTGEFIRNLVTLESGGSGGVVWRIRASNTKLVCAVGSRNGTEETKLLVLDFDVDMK
GPR151 activ: human GPR151 activation | AID 1508602 | PathHunter beta-arrestin GPR151 cells, luminescence | activation, % at 11.2 µM | Q8TDV0 | hit rate 1% among 650,000; in the data active = activation above about 4.9%;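 also: 0% = median of compound wells and 100% = cells with positive control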
TEAD-YAP inh: TEAD-YAP interaction inhibition; HEK-TIYL cells, TEAD-Gal4/YAP UAS-luciferase luminescence; inhibition, % at 9.12 µM; hit rate 1.4% among 640,000; AID 1259422; in the data active = inhibition above about 32%;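 also: 0% = median of test compound wells and 100% = reference inhibitor wells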
GPR151 confirm: confirmation of human GPR151 activators. shares compounds with GPR151 activ. GPR151 PathHunter beta-arrestin cells, luminescence, 90 min; % of EA-reagent control over plate median. activation, % at 11.2 µM. 6,700 tested, under 10 active. AID 1508609;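 active = mean percent activation across replicates above the confirmation screen cutoff of 4.91%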
GPR119 counter: activates human GPR119 in a GPR151 counter-screen; shares compounds with GPR151 activ; GPR119 PathHunter beta-arrestin cells, luminescence, 90 min; 0 = compound-well median, 100 = enzyme-acceptor control; activation, % at 11.2 µM; hit rate 0.3% among 6,700;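 active = mean percent activation in the counterscreen above 29.09%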;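 also: counterscreen on off-target GPR119 to flag nonselective hits from the GPR151 activator screen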
Numbers without * were called inactive; / = no result shown. Compounds with a hit are over-represented: about 3.4% of the library has one in this group of screens.

SMILES	MITF inh	FBW7 activator	GPR151 activ	TEAD-YAP inh	GPR151 confirm	GPR119 counter
CC(Oc1ccccc1)c1nnc(NC(=O)Nc2ccc(F)cc2)s1 (stereo unspecified)	16	0	5	-6	/	/
Cc1cc(C)c2nc(N(CCn3cccn3)C(=O)C3CC3)sc2c1	9	0	6.1*	-7	0	-2
CCOC(=O)c1ccc(-n2c(C)cn3c4c(=O)n(CCC(C)C)c(=O)n(C)c4nc23)cc1	1	0	5.1*	10	0	5
CC(C)(C)C(=O)NCC(c1ccco1)S(=O)(=O)c1cccs1 (stereo unspecified)	-4	0	-1	-2	/	/
CSc1nc(N)nc(SC(C(=O)O)c2ccccc2)c1C#N (stereo unspecified)	-6	0	8.6*	7	0	13
O=C(Nc1nccs1)C1CC(=O)N(c2cccc(Cl)c2)C1 (stereo unspecified)	2	0	-1	13	/	/
Cc1nn(C)c(Cl)c1CN1CCN(C2CCCCC2)C(CCO)C1 (stereo unspecified)	9	0	8.9*	8	0	-1
O=C(Nc1cccc(F)c1)c1ccc(Cl)c([N+](=O)[O-])c1	2	0	2	13	/	/
O=C(Nc1ccc(Oc2ccccc2)cc1)c1ccc2c(=O)n(-c3cccc(C(F)(F)F)c3)c(=S)[nH]c2c1	-6	0	0	-1	/	/
O=C(CSc1nnnn1-c1ccc(F)cc1F)N1CCOCC1	12	0	5.5*	-11	2	12
COc1cccc(CC2(C3CCN(Cc4cccnc4)CC3)NC(=O)N(C)C2=O)c1 (stereo unspecified)	-5	0	1	-2	/	/
C=CCn1c(SCC(=O)NC2CCCC2)nc2sc3c(c2c1=O)CCC3	-10	0	1	2	/	/
Cc1cc(N)c2ccccc2[n+]1CCCCCCCCCCCCCC[n+]1c(C)cc(N)c2ccccc21	-16	0	6.6*	84*	1	-6
COc1ccc(CCNc2nc(Nc3ccccc3)nc3nc[nH]c23)cc1	7	0	2	24	/	/
C/C(=N\Nc1ccc(S(=O)(=O)Nc2ccccc2)cc1[N+](=O)[O-])c1ccc(C#N)cc1	0	0	1	3	/	/
CC(=O)Nc1ccc(S(=O)(=O)Nc2ccc(S(=O)(=O)N3CCc4ccccc43)cc2)cc1	9	0	0	17	/	/
CC1Sc2cc(S(=O)(=O)CCC(=O)NC3CCCC(C)C3C)ccc2NC1=O (stereo unspecified)	-2	0	5.1*	15	1	8
CC(=O)CSc1ncccc1-c1nc2cc(C)c(C)cc2[nH]1	-10	0	-1	2	/	/
CCOC(=O)/C(N=Nc1cc(Cl)c(OC)cc1OC)=C(\C)O	-3	0	4.9*	6	1	7
CCCCC(=O)NC(c1ccc2c(c1)OCO2)c1cc(Cl)c2cccnc2c1O (stereo unspecified)	12	0	-2	3	/	/
CNc1c(N)c(=O)oc2ccccc12	9	0	0	-27	/	/
COC(=O)c1sc2cc([N+](=O)[O-])cc(Sc3ccccc3)c2c1-n1cccc1	-11	0	5.7*	-14	0	-8
CNC(=O)c1cc(-c2ccc(C)cc2)nc2ccccc12	11	1	5.4*	-5	-2	-13
c1cnc(Nc2nc(Nc3ccc4c(c3)OCO4)c3ncn(C4CCCCC4)c3n2)cn1	1	0	0	-23	/	/
CC(C)c1nnc(SCC(=O)NC(c2ccccc2)c2ccccc2)n1N	0	0	6.3*	-8	0	-7
COc1ccc(C2C(C(C)=O)=C(C)N=c3s/c(=C\c4cccnc4)c(=O)n32)c(OC)c1 (stereo unspecified)	10	0	7.1*	-1	-1	4
Cc1nn(S(=O)(=O)N(C)C)c(C)c1C	3	0	1	6	/	/
